Only a selection was taken, and hits are over-represented in it overall.
DT40 TDP1 CPT = DT40-hTDP1 cell growth loss with CPT; chicken DT40 Tdp1-/-;hTDP1 cells + 20 nM CPT, ATP luminescence, 48 h; Potency, µM (series often up to 46.2 µM), hits mostly inhibitors; 12% of 420,000 active; AID 686979; also: nearly all actives have a fitted effect of over 55% in size
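Chicken DT40 Tdp1-/- cells complemented with human TDP1, 400 cells/well, exposed to compounds plus 20 nM camptothecin for at least 48 h at 37 C; viability read as ATP content by CellTiter-Glo luminescence.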
HT1080 IDH1KD tx = kills HT-1080 cells with IDH1 knockdown | HT-1080 IDH1 knockdown viability, ATP luminescence, 48 h | Potency, µM (doses to about 46.1 µM), most hits filed as cytotoxic | 2% of 360,000 active | AID 686971
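Knockdown cells (IDH1KD HT-1080) received compounds 2 h after plating at 750 cells/well and were kept 48 h at 37 °C in 5% FBS RPMI. A CellTiter-Glo luminescence read gave % activity for curve fitting.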
IL-1B inflam inh = inhibitors of inflammasome signaling (IL-1 beta secretion); THP-1 LPS/ATP IL-1B secretion, AlphaLISA, 16 h; hits give low values; activity change, % at 57.5 µM; 4.7% of 360,000 active; in the data active = activity change below about -50%; inconclusive = mostly about -30% to -49%
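THP-1 cells pretreated 1 hr with compounds (up to 57.5 uM final), then stimulated with LPS (250 ng/mL final) plus ATP (1.25 mM final); secreted IL-1B measured by AlphaLISA after 16 hr, decreased signal indicating inhibition.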
ALOX12 inh = ALOX12 (human) lipoxygenase inhibition; Potency, µM (highest dose often 108 µM), most hits filed as inhibitors; purified 12hLO, xylenol orange hydroperoxide absorbance; AID 1671190; P18054; 1.1% of 580,000 active
Target sequence (P18054 whole entry, looked up): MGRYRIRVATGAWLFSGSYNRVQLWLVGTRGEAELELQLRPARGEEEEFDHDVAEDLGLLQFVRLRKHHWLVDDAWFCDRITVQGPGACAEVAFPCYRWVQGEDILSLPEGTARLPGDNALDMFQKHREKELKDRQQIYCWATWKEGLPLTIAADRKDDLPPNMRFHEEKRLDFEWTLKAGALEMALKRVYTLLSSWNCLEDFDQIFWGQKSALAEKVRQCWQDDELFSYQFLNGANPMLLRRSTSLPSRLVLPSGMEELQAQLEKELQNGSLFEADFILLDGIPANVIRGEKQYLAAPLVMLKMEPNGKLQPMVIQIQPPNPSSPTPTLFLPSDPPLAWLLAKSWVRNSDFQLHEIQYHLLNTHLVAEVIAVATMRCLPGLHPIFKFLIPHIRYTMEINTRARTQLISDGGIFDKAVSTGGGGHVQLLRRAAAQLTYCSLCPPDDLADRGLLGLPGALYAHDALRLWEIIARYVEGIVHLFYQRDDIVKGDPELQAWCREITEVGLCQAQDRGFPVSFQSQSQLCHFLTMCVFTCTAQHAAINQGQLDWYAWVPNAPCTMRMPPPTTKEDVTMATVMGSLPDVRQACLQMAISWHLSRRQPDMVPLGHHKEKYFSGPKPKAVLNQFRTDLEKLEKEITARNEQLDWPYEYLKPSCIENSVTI
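Hydroperoxide product was detected by ferrous iron/xylenol orange as the 573 to 405 nm absorbance ratio. Arachidonic acid at 40 uM (final) was turned over for 30 min at room temperature by 150 nM human 12hLO, pH 7.0 Hepes buffer, after 15 min compound preincubation.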
DT40 TDP1 no CPT = qHTS for Inhibitors of human tyrosyl-DNA phosphodiesterase 1 (TDP1): qHTS in cells in absence of CPT; 15% of 420,000 active; DT40 Tdp1-/- hTDP1 cells, no CPT, ATP luminescence, 48 h; Potency, µM (highest dose often 46.2 µM), actives largely listed as inhibitors; also: nearly all actives have a fitted effect of over 55% in size
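Compound effects on proliferation are scored in DT40 Tdp1-/-;hTDP1 cells in the absence of CPT. ATP levels (CellTiter-Glo luminescence) are recorded after a ≥48 hr, 37 °C incubation.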
HT1080-NT tox = kills 2HG-producing HT-1080-NT fibrosarcoma cells; AID 686970; HT-1080-NT fibrosarcoma viability, CellTiter-Glo ATP luminescence, 48 h; Potency, µM (titrated, usually from 46.1 µM), actives largely listed as cytotoxic; 1.6% of 360,000 active;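 also: NT is the 2HG producing partner of a matched IDH1 knockdown line; nearly all actives have a fitted effect of over 55% in size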
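Compounds were tested in concentration-response format on HT-1080-NT cells for 48 hours at 37 degrees C. Cell viability came from CellTiter-Glo luminescence; curves were classified by r2, response magnitude and activity.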
A number is an active result; . = inactive; ? = inconclusive; / = no result shown. Unless noted, calls follow the shape of the dose curve; as a rule, active = well fitted curve in the direction sought with a large enough effect; inconclusive = small, poorly fitted or top-dose-only effect, or another doubt; inactive = no such curve, though single readings can be large; an effect the other way counts as inactive or inconclusive.

SMILES	DT40 TDP1 CPT	HT1080 IDH1KD tx	IL-1B inflam inh	ALOX12 inh	DT40 TDP1 no CPT	HT1080-NT tox
COc1ccccc1/C=N/NC(=O)c1nnn(-c2nonc2N)c1-c1cccs1	23µM	.	.	/	.	.
CCOC(=O)c1ccccc1NC(=O)CSc1ccc(-c2ccccn2)nn1	3.66µM	.	.	.	?	.
COc1ccc(C(=O)N2CCc3ccc(C(=O)NCc4ccncc4)cc32)cc1	/	/	/	.	/	/
C=CCCCOc1ccc(/C=C/C(=O)c2ccc(OCCCCC)cc2)cc1	/	/	/	.	/	/
CC1=C(C(=O)OC(C)C)C(c2ccccc2Cl)CC(=O)N1 (stereo not given)	21µM	.	.	.	12µM	.
COc1cccc(CN(C)C(=O)CNC(=O)c2sc3ccccc3c2Cl)c1OC	?	.	-51	.	?	.
O=C(COc1ccc(F)cc1)N1CCC2(CC1)NC(=O)N(c1ccc(F)cc1)N2	/	/	/	2.5µM	/	/
O=C1N[C@@H](Cc2c[nH]c3ccccc23)COC(=O)[C@H](Cc2ccc(F)cc2)C/C=C\C[C@H]1CC(=O)N(CCO)Cc1ccccc1	13µM	?	.	?	16.4µM	?
Cc1cc(OC(C)C(=O)N2CCc3c(nc[nH]c3=O)C2)cc(C)c1Cl (stereo not given)	/	/	/	.	/	/
CN(Cc1ccccc1)C1CCOC2(CCN(C(=O)NCCc3ccccc3)CC2)C1 (stereo not given)	/	/	/	.	/	/
O=C(CCN1C(=O)/C(=C/c2ccc(Cl)cc2)SC1=S)Nc1cccnc1	29.1µM	.	.	.	?	.
O=C(CS(=O)(=O)Cc1ccc(C(F)(F)F)cc1)Nc1ccc(F)cc1F	/	/	/	.	/	/
COC(=O)C1=C(C)N(Cc2ccccc2)C(=O)/C1=C\c1ccco1	?	.	.	.	18µM	.
CCOC(=O)C1=CC[C@@H](c2ccccc2)N(S(=O)(=O)c2ccc(C)cc2)[C@@H]1C#N	?	?	?	?	?	.
O=C(O)/C=C/c1c(Cl)cccc1Cl	/	/	/	.	/	/
O/N=C1\CCCc2c1nc(-c1cccc(Cl)c1)n2O	/	/	/	.	/	/
Cc1cc(N(C)C)ccc1/C=C/c1ccnc2ccccc12	11µM	/	/	/	7.9µM	/
CN1CCN(c2nc3c(=O)[nH]c(N)nc3n2C2OC(CO)C(O)C2O)CC1 (stereo not given)	.	/	/	/	.	/
COc1ccc(-n2c(COc3ccc(Cl)cc3Cl)n[nH]c2=S)cc1	?	.	.	?	?	.
COc1cc(OC)c(NC(=O)CN2C(=O)NC3(CCC(C)CC3)C2=O)cc1Cl (stereo not given)	/	/	/	.	/	/
Cc1ccc(C)c(NC2=C(c3ccc(C(F)(F)F)cc3)C(=O)c3ccccc32)c1	5.8µM	/	/	.	5.8µM	/
O=c1c2c3c(sc2n(Cc2ccccc2F)c(=O)n1-c1ccc(Cl)cc1)CCCC3	.	/	/	.	.	/
CCC(C)c1ccc(NC(=O)COc2c(F)c(F)c(C(F)(F)F)c(F)c2F)cc1 (stereo not given)	?	.	-77.0	.	?	.
C=CCNC(=O)N1CCOC(CN(CC(C)C)C(=O)c2ccc(C)cc2)C1 (stereo not given)	/	/	/	.	/	/
CCn1c(C(O)c2ccccc2)nc2ccccc21 (stereo not given)	.	.	.	.	.	.
SMILES	DT40 TDP1 CPT	HT1080 IDH1KD tx	IL-1B inflam inh	ALOX12 inh	DT40 TDP1 no CPT	HT1080-NT tox
NC(=S)N/N=C/c1ccc(C23CC4CC(CC(C4)C2)C3)cc1	9.2µM	?	.	/	3.66µM	?
O=C(Cc1cccc(F)c1)N1CCC2(CC1)N(c1ccccc1)C(=O)CS2(=O)=O	/	/	/	.	/	/
CC(=O)N1Cc2cc(C(=O)NCC(F)(F)F)nc(-c3cccc(-c4cccnc4)c3)c2[C@@H]1CCO	6.5µM	6.5µM	.	.	5.8µM	?
Cc1ccc2nc(-c3ccncc3)c(Nc3ccccc3)n2c1	?	.	.	.	?	.
COC(=O)Cc1c(CSc2ccccc2)oc2ccc(O)c(CN(C)C)c12	.	.	.	.	?	.
Cc1cc([N+](=O)[O-])ccc1NC(=O)Nc1ccccc1F	?	.	-99	.	?	.
CC(=O)Nc1cc(-c2cccc(C)c2)cn2c(-c3ccc(S(C)(=O)=O)cc3)cnc12	15µM	.	-57	.	12µM	.
